This is a sample that favours compounds with a hit; in the whole collection about 28% have one here.
CYP2C9 activ: activators of human CYP2C9; P11712; recombinant CYP2C9, luciferin-H conversion, luminescence; active compounds read high; factor 1 = untreated enzyme, 0 = blocked; activation factor at 5 µM; hit rate 1.4% among 96,000; AID 1024;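 active = activation factor of 2 or more for CYP2C9 at a 5 µM dose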;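 also: 0 = sulfaphenazole-blocked wells and 1 = vehicle-only wells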
D1 mod: D1 dopamine receptor (human) allosteric modulation; AID 641; P21728; HEK293 D1, CRE-luciferase, dopamine EC30 potentiation; actives deviate in either direction; B-score at 10 µM; hit rate 5.9% among 58,000;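 active = luminescence count or its row- and column-corrected plate score outside the 99.7% band of the plate's sample wells, on either side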
CYP2C19 inh: blocks human cytochrome P450 2C19; P33261; CYP2C19 Supersomes, luciferin-H EGE luminescence, 30 min; inhibition, % at 5 µM; hit rate 21% among 96,000; AID 778;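 active = CYP2C19 inhibition above a set limit at 5 µM in the primary screen, cut at about 50% in these data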;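 also: plate controls were negative control wells for no effect and 2.5 mM tranylcypromine positive control for full effect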
hDAT+cocaine: changed human dopamine transporter uptake under cocaine IC80 | hit rate 1.3% among 110,000 | AID 449768 | Q01959 | LLC-PK1 hDAT cells, [14C]-dopamine uptake with cocaine IC80; actives deviate in either direction | B-score at 10 µM;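 active = Z score or B-score, a plate-position-corrected score, falls beyond the plate's 99.7% confidence bounds, in either direction; inactive = both scores lie inside the 99.7% bounds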;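 also: scored against the spread of the other compound wells on the same plate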
Target sequence (Q01959 whole entry, looked up): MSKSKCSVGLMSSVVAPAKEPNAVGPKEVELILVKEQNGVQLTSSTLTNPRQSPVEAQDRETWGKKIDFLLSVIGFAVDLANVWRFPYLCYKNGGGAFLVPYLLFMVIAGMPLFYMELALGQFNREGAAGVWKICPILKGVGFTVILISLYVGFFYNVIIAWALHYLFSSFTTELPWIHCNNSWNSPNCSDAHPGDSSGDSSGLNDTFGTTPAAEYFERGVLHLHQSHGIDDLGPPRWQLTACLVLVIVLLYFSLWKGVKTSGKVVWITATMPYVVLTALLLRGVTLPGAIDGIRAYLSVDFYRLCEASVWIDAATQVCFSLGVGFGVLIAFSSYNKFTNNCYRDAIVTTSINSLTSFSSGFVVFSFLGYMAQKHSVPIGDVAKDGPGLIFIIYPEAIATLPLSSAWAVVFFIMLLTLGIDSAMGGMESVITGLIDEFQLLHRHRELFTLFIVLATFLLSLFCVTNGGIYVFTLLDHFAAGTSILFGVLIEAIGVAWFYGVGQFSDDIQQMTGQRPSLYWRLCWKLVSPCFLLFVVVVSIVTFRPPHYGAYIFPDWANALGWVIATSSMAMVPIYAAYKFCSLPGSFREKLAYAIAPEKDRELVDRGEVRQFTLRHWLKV
CYP2C19 act: cytochrome P450 2C19 (human) activation; recombinant CYP2C19, luciferin-H EGE luminescence; active compounds read high; 0 = fully inhibited enzyme, 1 = untreated enzyme; activation factor at 5 µM; 96,000 tested, under 10 active;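 active = activation factor of at least 2 at 5 µM in the primary screen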;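 also: 0 = wells with 2.5 mM tranylcypromine and 1 = vehicle-only wells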
CYP2C9 inh: human CYP2C9 inhibition; inhibition, % at 5 µM; CYP2C9 Supersomes, luciferin-H conversion, luminescence; hit rate 20% among 96,000;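 active = blocking of liver enzyme CYP2C9 beyond about 50% at 5 µM, limit read from the data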
The depositor's hits bear a star; / = not tested or not shown.

SMILES | CYP2C9 activ | D1 mod | CYP2C19 inh | hDAT+cocaine | CYP2C19 act | CYP2C9 inh
COc1ccc(N(C)C(=O)CCC(=O)Nc2ccc3nc(N4CCOCC4)cc(C)c3c2)c(OC)c1 | 0.7 | -0.66 | 24 | 3.2* | 0.8 | 30
CCC(NC(=O)c1cccc(Cn2nc(C)c([N+](=O)[O-])c2C)c1)c1ccc(C(C)C)cc1 (stereo unspecified) | 0.5 | / | 23 | -0.36 | 0.8 | 49
c1cncc(-c2nc3cc(Cc4ccc5oc(-c6cccnc6)nc5c4)ccc3o2)c1 | 0.6 | -1.1 | -1 | / | 1 | 39
CSc1nc2ccc(NS(=O)(=O)c3ccc(Cl)s3)cc2s1 | 0 | -0.67 | 100* | 0.02 | 0 | 100*
Cc1ccc(S(=O)(=O)N(C)CCCC(=O)n2nc(C)cc2C)cc1 | 1.9 | 1.2 | 89* | -0.46 | 0.1 | -89
CCOC(=O)c1cnc(SCC(=O)Nc2ccc(NC(=O)CC)c(OC)c2)nc1N | 0.5 | -0.73 | 20 | -0.97 | 0.8 | 50
CCCCn1c(-c2cccs2)nc2nc3ccccc3nc21 | 0.6 | / | 28 | 0.64 | 0.7 | 44
Cc1ccc(Oc2ccc3c(c2)C(=O)N(c2ccc(S(=O)(=O)Nc4nccs4)cc2)C3=O)cc1 | 0.4 | / | 22 | -0.56 | 0.8 | 64*
CCOc1ccc(/C(O)=C2/C(=O)C(=O)N(c3nc(C)c(C)s3)C2c2ccco2)cc1 (stereo unspecified) | 0.2 | / | 46 | 1.4 | 0.5 | 81*
Cc1nc2cc(F)ccc2n1C1CCN(S(=O)(=O)c2ccccc2)CC1 | 0.3 | -0.83 | 38 | 0.25 | 0.6 | 74*
O=C(C1CCN(c2nnc(-n3cccc3)s2)CC1)N1CCN(c2cccc(C(F)(F)F)c2)CC1 | 0.5 | -1.2 | 52* | -0.94 | 0.5 | 55*
CN1CCN(S(=O)(=O)c2cccc(S(=O)(=O)c3ccc(Cl)cc3)c2)CC1 | 2.1* | -0.054 | -9 | -1.4 | 1.1 | -114
c1ccc2c(c1)nnn2Cc1nnc2sc(-c3ccncc3)nn12 | 0.4 | 0.17 | 78* | 0.048 | 0.2 | 57*
CCN1C2=NCCCN2c2cc(C)c(C)cc21 | 1.1 | -1.7 | -14 | -0.59 | 1.1 | -10
COc1ccc(OC)c(NC(=O)CSCC(=O)O)c1 | 1 | 0.078 | 10 | -0.43 | 0.9 | -4
O=c1[nH]c(CSc2nc3ccccc3o2)nc2c1cnn2-c1ccccc1 | 0.3 | / | 78* | 0.49 | 0.2 | 68*
CCC(c1nnnn1Cc1ccc2c(c1)OCO2)N1CCN(c2ccc(F)cc2)CC1 (stereo unspecified) | 0.1 | -1.5 | 43 | / | 0.6 | 87*
O=C(Cc1cccc2ccccc12)Nc1ccccc1C(=O)O | 0.1 | / | -10 | 0.71 | 1.1 | 87*
CCC(CC)C(=O)N1c2ccc(F)cc2CCC1C (stereo unspecified) | 0.3 | -0.91 | 43 | 0.22 | 0.6 | 74*
CCCCNC(=O)c1sc(=S)n(-c2ccccc2OC)c1N | 0.7 | / | 19 | -0.48 | 0.8 | 27
COc1ccccc1NC(=O)CN(C)S(=O)(=O)c1ccc(F)cc1 | 2.3* | 0.00052 | 56* | -0.36 | 0.4 | -129
O=C(Nc1nccs1)c1sc2cc(Cl)ccc2c1Cl | 0.7 | / | 57* | -0.24 | 0.4 | 33
O=C(COC(=O)c1ccc(Br)o1)NCC1CCCO1 (stereo unspecified) | 0.9 | / | 3 | 0.077 | 1 | 5
CN(C)CCCNC(=O)c1ccc(Cl)c(S(=O)(=O)N(C)c2ccccc2)c1 | 1 | / | 97* | 0.57 | 0 | -5
c1csc(-c2csc(-c3cccs3)n2)c1 | 1 | 0.79 | -7 | 0.22 | 1.1 | -1
SMILES | CYP2C9 activ | D1 mod | CYP2C19 inh | hDAT+cocaine | CYP2C19 act | CYP2C9 inh
O=C(Nc1ccccc1)C1=C[C@@H](c2coc3ccccc3c2=O)C[C@@H](OCCCCO)O1 | / | / | / | -0.071 | / | /
CCn1c(SCc2nc3cc(OC)c(OC)cc3c(=O)[nH]2)nnc1-c1ccncc1 | 1 | -1.6 | 6 | -0.89 | 0.9 | 0
CCOC(=O)CNC(=O)c1cn(CC(C)C)c(=O)c2cc(OC)c(OC)cc12 | / | 0.87 | / | 1.8 | / | /
O=C1c2ccccc2C(=O)N1CC1c2ccccc2CCN1C(=O)N1CCOCC1 (stereo unspecified) | 1.2 | / | 28 | 0.1 | 0.7 | -17
COC(=O)c1ccc(NC(=O)c2ccccc2NS(C)(=O)=O)cc1 | 0.3 | -0.78 | 23 | -0.17 | 0.8 | 66*
CCn1c(SCC(=O)NC(=O)NCc2ccco2)nc2sc(C)c(C)c2c1=O | 0.7 | / | 36 | / | 0.6 | 27
COc1cc(/C=N/NC(=Nc2ccc(C)cc2)c2nc3ccccc3s2)ccc1O | 0.1 | / | 24 | 0.35 | 0.8 | 94*
O=c1oc2ccccc2n1CCCOc1ccccc1 | 0.3 | 0.37 | 98* | 0.55 | 0 | 70*
CCOC(=O)C(C(=O)Nc1ccccc1C)C1CCCCC1 (stereo unspecified) | 0.8 | / | 35 | -0.51 | 0.6 | 24
c1csc(-c2nn3c(Cn4cnc5ccccc54)nnc3s2)c1 | 0.8 | 2.5 | 58* | 0.0097 | 0.4 | 18
NC(=O)[C@H]1CC2(CC(c3cccc(NC(=O)CC(c4ccccc4)c4ccccc4)c3)=NO2)CN1C(=O)C(c1ccccc1)c1ccccc1 (stereo partly specified) | / | / | / | 0.42 | / | /
COc1cc(CNCCO)cc(Br)c1OCc1cccs1 | 1.2 | / | 44 | 0.47 | 0.6 | -17
CCOc1cc2c(C#N)c(N(CC)CC)nc(N)c2c(N)n1 | / | / | / | -0.45 | / | /
CC12CCC(C(=O)Nc3ccccc3Br)(C/C1=N\O)C2(C)C (stereo unspecified) | 1.2 | / | 3 | 0.36 | 1 | -18
NC(=O)c1ccc(C(F)(F)F)n(Cc2ccc(Cl)cc2)c1=O | 0.8 | / | 51* | -0.47 | 0.5 | 22
CCC12CN(S(=O)(=O)c3ccc(C)cc3)CC(CC)(CN(S(=O)(=O)c3ccc(C)cc3)C1)C2=O | 0.6 | / | 43 | 0.58 | 0.6 | 38
Cc1ccc(NC(=O)NNC(=O)Cn2nc(-c3ccccc3)c(-c3ccccc3)c(C#N)c2=O)cc1 | 0.4 | / | 24 | 1.8 | 0.8 | 57*
Cc1ccc2c(c1)NC(=O)C(CC(=O)NCc1cccnc1)O2 (stereo unspecified) | 0.9 | 0.6 | 6 | 0.023 | 0.9 | 7
Cc1cccc(COCC(Cc2ccccc2)N2CCN(C(=O)c3cc(Cl)cc(Cl)c3)CCC2=O)c1 (stereo unspecified) | / | / | / | 0.16 | / | /
Cn1nnc2cc(C(=O)N3CCCCCC3)ccc21 | / | -1.1 | / | -0.8 | / | /
O=C(CSc1nnc2c(n1)[nH]c1ccccc12)Nc1ccc2c(c1)OCO2 | 0.4 | / | 5 | -1.1 | 1 | 64*

Assay outcomes from PubChem BioAssay.
